# Test results as given in article PMC11062922 (Nature Chemical Biology, 2023).
# Key:
# Set-up in all cases: species or system human, MV4-11 + K-562 + COLO205 + SK-N-BE2 + OVCAR-8
# HSPE1 = settings: read-out: apparent Kd; compound concentrations: 100 nM and 1000 nM (sheet 'Samples'), CATDS: 0.293798637885134; n = 1
# PGK1 = settings: read-out: apparent Kd; compound concentrations: 100 nM and 1000 nM (sheet 'Samples'), CATDS: 0.39771264362053399; n = 1
# HMOX2 = settings: read-out: apparent Kd; compound concentrations:100 nM and 1000 nM (sheet 'Samples'); n = 1
# IARS = settings: read-out: apparent Kd; compound concentrations: 100 nM and 1000 nM (sheet 'Samples'), CATDS: 0.121118103418118; n = 1
# RAB6A;RAB6B = settings: read-out: apparent Kd; compound concentrations: 100 nM and 1000 nM (sheet 'Samples'), CATDS: 6.2517900726017095E-2; n = 1
# PRKG1 = settings: read-out: apparent Kd; compound concentrations:100 nM and 1000 nM (sheet 'Samples'); n = 1
# PRKX = settings: read-out: apparent Kd; compound concentrations:100 nM and 1000 nM (sheet 'Samples'); n = 1
# ROCK2 = settings: read-out: apparent Kd; compound concentrations:100 nM and 1000 nM (sheet 'Samples'); n = 1
# AGPS = settings: read-out: apparent Kd; compound concentrations:100 nM and 1000 nM (sheet 'Samples'); n = 1
# CDC42BPG = settings: read-out: apparent Kd; compound concentrations: 100 nM and 1000 nM (sheet 'Samples'), CATDS: 6.5617212110221396E-2; n = 1
# GRAMD1A = settings: read-out: apparent Kd; compound concentrations: 100 nM and 1000 nM (sheet 'Samples'), CATDS: 4.7101579015389999E-2; n = 1
# MAP4K4 = settings: read-out: apparent Kd; compound concentrations: 100 nM and 1000 nM (sheet 'Samples'), CATDS: 5.45482325953821E-2; n = 1
# IGF1R = settings: read-out: apparent Kd; compound concentrations: 100 nM and 1000 nM (sheet 'Samples'), CATDS: 4.98725467652835E-2; n = 1
# INSR = settings: read-out: apparent Kd; compound concentrations: 100 nM and 1000 nM (sheet 'Samples'), CATDS: 5.9878421296946899E-2; n = 1
# SMG1 = settings: read-out: apparent Kd; compound concentrations: 100 nM and 1000 nM (sheet 'Samples'), CATDS: 0.40091827457547202; n = 1
# CAMK2G = settings: read-out: apparent Kd; compound concentrations:100 nM and 1000 nM (sheet 'Samples'); n = 1
compound,measurement,setting,value
Cc1[nH]nc2c1N=C(c1ccccc1Cl)c1cc([N+](=O)[O-])ccc1N2 [RO0274406-000],potency estimated from few doses,HSPE1,60.7 nM
same,potency estimated from few doses,PGK1,37.7 nM
Nc1c(C(=O)c2ccccc2)cnn1-c1ccc(F)cc1 [RO1151246-000],potency estimated from few doses,HMOX2,2210 nM
CS(=O)(=O)c1ccc(-c2nc3n(c2-c2ccncc2)CCC3)cc1 [SKF-105942],potency estimated from few doses,IARS,1900 nM
Fc1cccc(COc2ccc(Nc3ncncc3C#Cc3ccccc3)cc2Cl)c1 [GW651576X],potency estimated from few doses,RAB6A;RAB6B,1160 nM
COc1ccc(C2=NC(c3ccc(Cl)cc3F)C(C(=O)Nc3ccc4[nH]ncc4c3)=C(C)N2)cn1.O=C(O)C(F)(F)F (stereo not shown) [GSK534913A],potency estimated from few doses,PRKG1,825 nM
same,potency estimated from few doses,PRKX,758 nM
same,potency estimated from few doses,ROCK2,131 nM
COc1ccc(COc2ccc(Cc3cnc(N)nc3N)cc2OC)cc1 [GW632580X],potency estimated from few doses,AGPS,1650 nM
COc1ccc(-c2nn3ncccc3c2-c2ccnc(Nc3ccc4c(c3)OCCO4)n2)cc1 [GW827106X],potency estimated from few doses,CDC42BPG,834 nM
same,potency estimated from few doses,GRAMD1A,1730 nM
same,potency estimated from few doses,MAP4K4,1220 nM
COc1cc(N2CCN(C(C)C)CC2)ccc1Nc1nc(Nc2cccc(F)c2C(=O)O)c2cc[nH]c2n1 [GSK1819799A],potency estimated from few doses,IGF1R,1270 nM
same,potency estimated from few doses,INSR,816 nM
COc1ccc(-c2ccncc2)cc1C(N)=O [GSK605714A],potency estimated from few doses,SMG1,1830 nM
Cl.Oc1ccc2ncnc(Nc3ccc(OCc4ccccc4)cc3)c2c1 [GI262866A],potency estimated from few doses,CAMK2G,385 nM
